About 810 (0.84%) of roughly 97,000 compounds were called active. Cut-off read from the data, not from the text of the source: active = inhibition above about 19%; inactive = the rest. The sample as a whole holds a higher share of actives than the screen did.
molecular target: Focal adhesion kinase 1 (Homo sapiens) (UniProt Q05397); test: FAK kinase inhibitors, primary screen, biochemical (AID 727); settings: biochemical FAK kinase activity assay; stronger effect = higher value;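 tested at 7 µM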;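 note: 0% = DMSO and 100% = reference compound high control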
Sequence (Q05397 whole entry, looked up): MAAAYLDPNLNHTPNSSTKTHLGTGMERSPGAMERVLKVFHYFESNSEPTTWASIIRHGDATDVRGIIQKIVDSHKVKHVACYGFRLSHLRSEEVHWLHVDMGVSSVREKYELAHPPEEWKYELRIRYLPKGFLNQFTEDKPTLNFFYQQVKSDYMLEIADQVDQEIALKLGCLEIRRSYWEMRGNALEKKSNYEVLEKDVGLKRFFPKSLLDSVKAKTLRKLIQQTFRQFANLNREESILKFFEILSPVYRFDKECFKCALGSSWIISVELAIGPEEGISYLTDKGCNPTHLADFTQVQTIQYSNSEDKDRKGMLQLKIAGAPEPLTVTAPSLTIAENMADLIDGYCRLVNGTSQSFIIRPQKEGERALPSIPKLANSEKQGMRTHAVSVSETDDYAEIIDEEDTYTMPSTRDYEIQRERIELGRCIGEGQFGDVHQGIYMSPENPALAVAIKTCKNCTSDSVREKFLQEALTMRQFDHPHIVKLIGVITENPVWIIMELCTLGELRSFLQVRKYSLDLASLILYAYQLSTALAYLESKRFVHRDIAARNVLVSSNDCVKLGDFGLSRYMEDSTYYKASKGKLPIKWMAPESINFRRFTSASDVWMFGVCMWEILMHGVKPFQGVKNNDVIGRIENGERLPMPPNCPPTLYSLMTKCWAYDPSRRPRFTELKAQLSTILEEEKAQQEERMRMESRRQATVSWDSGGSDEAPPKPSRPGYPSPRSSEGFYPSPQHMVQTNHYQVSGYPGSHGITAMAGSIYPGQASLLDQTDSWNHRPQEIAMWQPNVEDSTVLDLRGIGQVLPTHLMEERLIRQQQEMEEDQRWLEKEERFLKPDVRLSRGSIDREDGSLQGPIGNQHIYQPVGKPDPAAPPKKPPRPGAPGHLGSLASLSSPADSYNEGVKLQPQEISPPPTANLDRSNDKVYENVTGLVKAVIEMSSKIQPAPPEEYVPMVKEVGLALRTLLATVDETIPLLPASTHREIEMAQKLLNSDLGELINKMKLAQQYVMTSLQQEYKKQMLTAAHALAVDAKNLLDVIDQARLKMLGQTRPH

SMILES | inhibition
OC(C#CCN1CCOCC1)(c1ccccc1)C1CCCCC1 (stereo unspecified) | 0.89% (inactive)
Cc1ccc(/C=N\n2c(-c3ccccc3)n[nH]c2=S)s1 | 0.69% (inactive)
CCOc1ccc(N=Cc2c(O)n(-c3cccc(C)n3)c(=O)c3ccccc23)cc1 | -4.03% (inactive)
CCN(CC)c1nc(-c2ccccc2)cc(C(F)(F)F)c1C#N | 4.59% (inactive)
Cn1c(CCN2CCCCCC2)nc2cc(NC(=O)Nc3ccccc3)ccc21 | 22.2% (active)
CC(C)CC(N=C1NC(C)(C)Cc2ccccc21)C(=O)O (stereo unspecified) | -1% (inactive)
Cc1cccc(N2CCN(C(=O)CN(C)S(=O)(=O)c3ccc4c(c3)CCC(=O)N4)CC2)c1C | 4.5% (inactive)
Cc1nc(NNC(=O)c2ccccc2)cc(-c2ccccc2)n1 | -0.62% (inactive)
CCOC(=O)C1=C(CN2CCc3ccccc32)NC(=O)NC1c1cc(C)ccc1C (stereo unspecified) | 4.94% (inactive)
CCCC(C)C(=O)Nc1ccc(NC(C)=O)cc1 (stereo unspecified) | 0.18% (inactive)
COc1ccc(C2Nc3ccccc3C(=O)N2Cc2ccccc2)cc1Cn1nnc2ccccc21 (stereo unspecified) | 1.35% (inactive)
O=C(/C=C/c1ccco1)Nc1cccc(-c2nc3ccccc3[nH]2)c1 | 1.17% (inactive)
C=CCn1c(SCc2c(C(=O)OC)sc(N)c2C(=O)OC)nnc1-c1ccc(Cl)cc1 | 1.31% (inactive)
COc1ccc(OC)c(N=Cc2c(O)[nH]c3ccccc23)c1 | 13.7% (inactive)
COc1ccc(/C(N)=N/OC(=O)Oc2ccccc2)cc1 | 0.12% (inactive)
Cc1ccccc1-n1c(C)cc(/C=N/NC(=O)c2ccc(CN3CCOCC3)cc2)c1C | 5.57% (inactive)
C[C@H](NC(=O)OC(C)(C)C)c1nnc(SCC(=O)Nc2ccc(Br)cc2)o1 | -1.41% (inactive)
CCN1C(=O)/C(=C\N2CCOCC2)SC1=S | -1.1% (inactive)
CCCNC(=S)N1CCC(NC(=O)C23CC4CC(CC(C4)C2)C3)CC1 | 0% (inactive)
CCc1ccccc1NC(=O)CSc1nnc([C@@H](NC(=O)OC(C)(C)C)C(C)C)o1 | -2.32% (inactive)
Cc1cccc(NC(=O)c2cc(N3C(=O)CCC3=O)ccc2Cl)n1 | -0.12% (inactive)
Clc1ccccc1CSc1nnc(-c2ccco2)c(-c2ccco2)n1 | 31.9% (active)
Cc1ccccc1OC(=O)Cn1c(C(F)(F)F)nc2ccccc21 | -3.25% (inactive)
O=C(Nc1ccccc1)c1cccnc1Nc1ccccc1 | 1.76% (inactive)

SMILES | inhibition
CCn1nnnc1SCC(=O)c1ccc(C)cc1C | 21.8% (active)
COc1ccc(OCCCC(=O)Oc2ccc(OC)cc2)cc1 | 0.13% (inactive)
CC(C)N1C(=S)SC(C)(C)C1n1oc(=O)n(-c2ccc(Cl)c(Cl)c2)c1=O (stereo unspecified) | 1% (inactive)
Cc1ccc(S(=O)(=O)N(CC(=O)N/N=C/c2ccc(F)cc2)c2cccc3cccnc23)cc1 | 3.64% (inactive)
O=C(Nc1ccc(F)c(Cl)c1)C1CCN(S(=O)(=O)c2cccnc2)CC1 | 5.16% (inactive)
O=C(c1ccc(Cl)c(Cl)c1)N1CCCC1 | -2.15% (inactive)
O=C(O)CCC(=O)NCc1ccc(C(=O)O)cc1 | -0.4% (inactive)
CCC(=O)Nc1ccc2c(c1)nc(CCN1CCN(C)CC1)n2C | -1.8% (inactive)
CCOC(=O)CSc1nc2ccc(C)cc2[nH]1 | -1.86% (inactive)
CCOC(=O)c1c(N)sc(C(C)=O)c1C | -0.36% (inactive)
COC(=O)/C(=C\Nc1ccccc1)NC(=O)c1ccc(Cl)cc1Cl | 0.67% (inactive)
CCN1CCN(c2ccc([N+](=O)[O-])cc2C(=O)c2ccc(Cl)cc2)CC1 | -2.69% (inactive)
CCc1nnc(NC(=O)c2nc3nccc(C)n3n2)s1 | -3.17% (inactive)
Cc1nc(N2CCOCC2)nc2c1CCCC2 | -0.58% (inactive)
Cc1c(NC(=O)CCCOc2ccccc2)cccc1[N+](=O)[O-] | 5.03% (inactive)
COc1ccccc1OCCNc1cc(N2CCOCC2)ccc1[N+](=O)[O-] | 0.07% (inactive)
FC(F)(F)c1nnc2sc(-c3ccco3)nn12 | -8.22% (inactive)
O=C(/C=C/c1ccco1)Nc1ccc(Oc2ccccc2)cc1 | 0.45% (inactive)
COc1ccc(C2C(C#N)=C(/N=C/N3CCOCC3)OC3=C2C(=O)CC(C)(C)C3)cc1OC (stereo unspecified) | 0.22% (inactive)
Nc1c(-c2ccc(F)cc2)cnc2ncnn12 | 19.1% (active)
COc1ccc(S(=O)(=O)N/N=C\c2ccc(OC)c(COc3ccc(C)cc3[N+](=O)[O-])c2)cc1 | 2.51% (inactive)
Fc1ccc(-c2ccc(-c3nn4c(-c5ccco5)nnc4s3)o2)cc1 | 19.2% (active)
O=C(Nc1ccc(Cl)cn1)c1cnn2cccnc12 | 5.62% (inactive)
Cc1cc(C)nc(-n2nc(C)cc2NC(=O)c2ccc(Br)o2)n1 | 19.6% (active)

SMILES | inhibition
FC(F)(F)c1cccc(NC(=S)Nc2cccc(Cl)c2)c1 | -0.91% (inactive)
CCc1nnc(NC(=O)c2cccs2)s1 | -4.62% (inactive)
CN(Cc1ccccc1)C(=O)COc1ccccc1 | -1.65% (inactive)
CC1(C)C2CCC13CS(=O)(=O)NC3C2 (stereo unspecified) | -2.12% (inactive)
O=C1C(=O)N(c2ccccc2)c2ccccc21 | -1.97% (inactive)
Cc1nn(C)cc1CNC(=O)Nc1ccc(Cl)cc1 | 0.55% (inactive)
COc1ccc(C2(CNC(=O)C(c3ccccc3)c3ccccc3)CCOCC2)cc1OC | 1.78% (inactive)
COCCOC(=O)c1sc(=S)n(CCOC)c1N | 0.4% (inactive)
CCN(CC)S(=O)(=O)c1ccc2c3c(cccc13)C(=O)S2 | 36% (active)
CC(=NCc1ccc2c(c1)OCO2)C1=C(O)c2ccccc2C1=O | 6.12% (inactive)
Cn1cccc1C(=O)Nc1nccs1 | 25.5% (active)
COc1cc(N=Cc2c(O)[nH]c3ccccc23)cc(OC)c1OC | 73.4% (active)
O=C(c1ccccn1)c1ncc(C(F)(F)F)cc1Cl | -4.84% (inactive)
CCOC(=O)CNC(=O)CSc1nnnn1-c1cc(C)ccc1C | -0.99% (inactive)
Cc1ccc(C(c2nnnn2CS(=O)(=O)c2ccc(C)cc2)N2CCC(C)CC2)cc1 (stereo unspecified) | -7.49% (inactive)
COC(=O)c1ccc(NC(=O)C23CC4CC(C2)CC(n2cnc(Cl)n2)(C4)C3)cc1 | 2.71% (inactive)
Cc1ccc2c(c1)N(CC(=O)N(Cc1ccccn1)Cc1ccco1)C(=O)C(C(C)C)O2 (stereo unspecified) | 0.38% (inactive)
CCCCC(C(=O)OCC(=O)c1ccc(OC)cc1)N1C(=O)c2ccccc2C1=O (stereo unspecified) | 0.79% (inactive)
COC(=O)CN(C(=S)Nc1ccc(Cl)cc1)C1CC(=O)N(c2ccc(OC)cc2)C1=O (stereo unspecified) | 1.24% (inactive)
COc1ccc(C2C=C(c3ccc(Br)cc3)Nc3nc(NS(C)(=O)=O)nn32)cc1 (stereo unspecified) | -9.88% (inactive)
O=C(Cn1cc(/C=N/NC(=O)c2cccc(C(F)(F)F)c2)c2ccccc21)Nc1ccc(F)cc1 | -6.09% (inactive)
CCNC(=O)c1sccc1-n1cccc1 | -1.65% (inactive)
Cc1cccc(NC(=O)Cn2cc(C(=O)c3ccco3)c3ccccc32)c1 | -4.82% (inactive)
Cc1nn(-c2ccccc2)c(Cl)c1C(=O)Nc1ccccc1 | 1.43% (inactive)

SMILES | inhibition
Cc1cc2cc3c(N)[nH]nc3nc2cc1C | 38.5% (active)
Cc1cccc(-n2nc3c(c2NC(=O)c2ccc(Br)o2)CSC3)c1C | -10.1% (inactive)
C=C(C)CNC(=S)/N=c1\scc(C)n1CC | -6.21% (inactive)
Cc1ccc(OCC(=O)N/N=C/c2ccncc2)cc1 | 1.58% (inactive)
CCOC(=O)c1sc2nc(SC)nc(-c3ccccc3)c2c1N | 2.16% (inactive)
CCOC(=O)c1cc(C#N)c(N2CCCCC2)nc1-c1ccccc1 | 4.29% (inactive)
O=C(Nc1ccc(Cl)cc1)OCc1cc(-c2ccccc2)on1 | -6.39% (inactive)
N#C/C(=C\c1ccccc1)c1n[nH]c(Cn2cncn2)n1 | -0.5% (inactive)
CC1Cc2ccccc2N1C(=O)c1cc2sccc2n1Cc1ccccc1 (stereo unspecified) | -0.85% (inactive)
CC1CCN(C(=O)c2cc3nc(C4CC4)cc(C(F)(F)F)n3n2)CC1 | 0.8% (inactive)
CCn1c(CNC(=O)c2ccccc2)nnc1SCC(=O)N1CCN(c2ccccc2)CC1 | 1.01% (inactive)
COc1ccc(-c2[nH]nc(-c3ccccc3)c2-c2nc3ccccc3[nH]2)cc1 | -5.4% (inactive)
CCCSc1nsc(N)n1 | -4.41% (inactive)
Cc1ccc(CNC(=O)COc2ccc(S(=O)(=O)NC(C)C)cc2)cc1 | -1.67% (inactive)
Cc1ccc(CN(N=Nc2nonc2N)c2nonc2N)c(C)c1 | -1.18% (inactive)
CCCCNC(=O)C1CCCNC1=O (stereo unspecified) | -0.32% (inactive)
COC(=O)c1ccccc1NC(=O)CSc1nnnn1C | -1.15% (inactive)
N=c1c2c3c(sc2nc2n1CCCCC2)CCCC3 | 0.27% (inactive)
Cc1cccn2c(=O)c3cc(C(=O)N4COCC4(C)C)n(C)c3nc12 | 25.2% (active)
Cc1cccc(NC(=S)N2CCC(c3nc4ccccc4s3)CC2)c1 | 0.28% (inactive)
CCCNC(=O)Nc1ccccc1C(=O)Nc1ccc(OC)cc1 | 4.85% (inactive)
CCc1ccc(CNC(=O)C2CC(=O)N(CCc3ccc(C)cc3)C2)cc1 (stereo unspecified) | -1.09% (inactive)
C/C=C/C(=O)OCC(=O)Nc1ccc(F)cc1Cl | -4.03% (inactive)
OCCN(Cc1ccccc1)Cc1ccc(Cl)cc1 | 1.29% (inactive)
